Assay results taken from PubChem BioAssay (Tox21).
Values joined by “and” are separate entries in the source; they are usually repeats but may differ in a detail not shown here. Identical values can stand only once. Results filed as inconclusive are left out. Where a call stands in place of a potency, no number is given. The source holds several records for some structures; these can differ, active in one and inactive in another. Active and inactive are the calls of the source. Unless noted, the call rests on the fitted dose curve; in most records, active means well fitted curve in the direction sought with a large enough effect in the repeat runs; inconclusive means weak or mixed curves; inactive means no such curve, though single readings can be large; an effect the other way counts as inactive or inconclusive.

Key:
[1] = qHTS assay to identify small molecule antagonists of the estrogen receptor alpha (ER-alpha) signaling pathway using the BG1 cell line in the presence of 0.1 nM 17-beta-estradiol - cell viability counter screen (AID 1259241); further: nearly all actives have a fitted effect of over 40% in size; further: potency means the concentration at half of the fitted maximal effect
Method in brief: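 The cell line endogenously expresses full-length ER-alpha and carries four EREs driving luciferase. Cells are cultured 5 days hormone-free, treated 22 hr with compounds and 0.1 nM estradiol, then viability is read by fluorescence.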

[2] = qHTS assay to identify small molecule antagonists of the androgen receptor (AR) signaling pathway using the MDA cell line in the presence of 0.5 nM R1881 - cell viability counter screen (AID 1259242); further: nearly all actives have a fitted effect of over 45% in size; further: potency means the concentration at half of the fitted maximal effect
Method in brief: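 Cytotoxicity toward MDA-kb2 cells is measured by CellTiter-Fluor live-cell protease fluorescence after 16 hr compound exposure at 37C in the presence of 0.5 nM R1881 stimulator.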

[3] = biological target: Estrogen receptor (Homo sapiens) (UniProt P03372); assay: qHTS assay to identify small molecule antagonists of the estrogen receptor alpha (ER-alpha) signaling pathway using the BG1 cell line in the presence of 0.1 nM 17-beta-estradiol (AID 1259244); further: nearly all actives have a fitted effect of over 50% in size; further: potency means the concentration at half of the fitted maximal effect
Method in brief: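 After 5 days in hormone-depleted medium (charcoal-stripped serum, no phenol red), VM7Luc4E2 cells were seeded, incubated 24 h, then co-treated with compound and 0.1 nM (final) estradiol for 22 h before luminescence detection.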

[4] = qHTS assay to identify small molecule HDAC inhibitors (AID 1259364); further: nearly all actives have a fitted effect of over 45% in size; further: potency means the concentration at half of the fitted maximal effect
Method in brief: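 Homogeneous cell-based luminescent assay of endogenous class I/II HDAC activity; HCT-116 cells, 2 h compound exposure, 30 min HDAC-Glo development at RT.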

[5] = qHTS assay to identify small molecule HDAC inhibitors - cell viability counter screen (AID 1259365); further: nearly all actives have a fitted effect of over 50% in size; further: potency means the concentration at half of the fitted maximal effect
Method in brief: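 Viability readout: CellTiter-Glo luminescence. Wild-type HCT-116 cells, 2hr compound treatment following overnight attachment at 37 C.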

[6] = qHTS assay to identify small molecule agonists of the sonic hedgehog signaling (Shh) pathway - cell viability counter screen (AID 1259366); further: nearly all actives have a fitted effect of over 50% in size; further: potency means the concentration at half of the fitted maximal effect
Method in brief: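 Viability measured fluorometrically (CellTiter-Fluor, 1hr, 37C) in 3T3 Gli1-Luc reporter cells after 23hr compound exposure within a 24hr incubation at 37C/5% CO2.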

[7] = qHTS assay to identify small molecule antagonists of the sonic hedgehog signaling (Shh) pathway - cell viability counter screen (AID 1259367); further: nearly all actives have a fitted effect of over 55% in size; further: potency means the concentration at half of the fitted maximal effect
Method in brief: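 NIH/3T3-derived Gli1-Luc reporter cells, 2,000/well, plated 4 hr before compound addition, then stimulated with conditioned medium for 24 hr at 37C. Viability measured in the same wells by CellTiter-Fluor fluorescence, reagent added at 23 hr for 1 hr.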

[8] = qHTS assay to identify small molecule agonists of the sonic hedgehog signaling (Shh) pathway (AID 1259368; calls by dose curve;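 further: NIH/3T3-derived 3T3Gli1-Luc cells carrying a stable Gli1-driven firefly luciferase reporter; series mostly up to about 92 µM; nearly all actives have a fitted effect of over 15% in size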)
Method in brief: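 Steps: seed 3T3 Gli1-Luc cells, incubate 4 hr at 37 C, pin-transfer compounds in DMSO alongside a positive control, incubate 24 hr, add luciferase detection reagent, wait 30 min at room temperature, read luminescence.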

[9] = qHTS assay to identify small molecule phospholipidosis (PLD) inducers (AID 1259344; active means well fitted curve in the direction sought with a large enough effect; an effect the other way counts as inactive or inconclusive)
Method in brief: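 HepG2 cells, 900/well, treated with compound plus LipidTOX Red for 24 h at 37 C; amiodarone positive and DMSO negative controls. Fixed with paraformaldehyde/Hoechst, then high-content imaging scored LipidTOX pit count and integrated intensity per well and per cell.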

Chain of Estrogen receptor (Homo sapiens) (P03372 whole entry, looked up): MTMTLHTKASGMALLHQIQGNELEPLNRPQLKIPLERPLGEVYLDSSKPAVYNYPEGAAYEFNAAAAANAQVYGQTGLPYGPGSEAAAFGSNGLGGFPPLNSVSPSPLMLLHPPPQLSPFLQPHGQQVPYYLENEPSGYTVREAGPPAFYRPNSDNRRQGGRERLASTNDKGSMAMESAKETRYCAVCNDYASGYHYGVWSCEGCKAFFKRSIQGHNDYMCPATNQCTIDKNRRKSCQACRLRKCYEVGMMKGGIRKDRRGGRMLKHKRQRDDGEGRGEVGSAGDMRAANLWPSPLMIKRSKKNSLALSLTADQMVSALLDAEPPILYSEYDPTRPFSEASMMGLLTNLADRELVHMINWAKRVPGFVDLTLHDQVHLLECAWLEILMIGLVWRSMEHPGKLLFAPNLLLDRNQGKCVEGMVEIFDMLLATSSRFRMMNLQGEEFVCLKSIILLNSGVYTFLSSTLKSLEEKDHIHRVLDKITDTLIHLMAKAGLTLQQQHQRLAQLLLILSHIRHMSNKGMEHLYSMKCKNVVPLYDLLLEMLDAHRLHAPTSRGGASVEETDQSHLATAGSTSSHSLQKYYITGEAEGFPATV

Compound | Potency [1] | Potency [2] | Potency [3] | Potency [4] | Potency [5] | Potency [6] | Potency [7] | Potency [8] | outcome [9] | PLD induction [9]
Clc1ccc(C(c2ccc(Cl)cc2)C(Cl)Cl)cc1 | inactive | inactive | inactive | inactive | inactive | inactive | inactive | inactive | – | –
Cc1cc2c3c(c1)C(c1ccccc1)=N[C@@H](NC(=O)c1ccncc1)C(=O)N3CC2 | inactive | inactive | inactive | inactive | inactive | inactive | inactive | inactive | – | –
CN1C(=O)[C@@H](NC(=O)c2cc3ccccc3[nH]2)N=C(c2ccccc2)c2ccccc21 | inactive | inactive | – | inactive | inactive | inactive | inactive | inactive | inactive | –
O=[N+]([O-])c1cc(C(F)(F)F)c(Cl)c([N+](=O)[O-])c1Nc1ncc(C(F)(F)F)cc1Cl | 21.7 µM (active) | 4.86 µM (active) | 24.3 µM (active) | inactive | 54.5 µM (active) | 4.33 µM (active) | 6.11 µM (active) | inactive | – | –
CC[C@H](C)[C@H]1O[C@]2(C=C[C@@H]1C)C[C@@H]1C[C@@H](C/C=C(\C)[C@@H](O[C@H]3C[C@H](OC)[C@@H](O[C@H]4C[C@H](OC)[C@@H](NC)[C@H](C)O4)[C@H](C)O3)[C@@H](C)/C=C/C=C3\CO[C@@H]4[C@H](O)C(C)=C[C@@H](C(=O)O1)[C@]34O)O2 | 15.4 µM (active) | 17.2 µM (active) | 10.9 µM (active) | inactive | 48.6 µM (active) | 12.2 µM (active) | 13.7 µM (active) | inactive | – | –
Brc1ccc(Oc2ccc(Br)cc2Br)c(Br)c1 | inactive | inactive | inactive | – | inactive | inactive | inactive | inactive | – | –
CC(Cl)CCl (stereo unspecified) | inactive | inactive | inactive | inactive | inactive | inactive | inactive | inactive | – | –
O=[N+]([O-])c1ccc(Cl)c(Cl)c1Cl | inactive | inactive | inactive | inactive | inactive | inactive | inactive | inactive | – | –
CCC1(CC)C(=O)N=C(O)NC1=O | inactive | inactive | inactive | inactive | inactive | inactive | inactive | inactive | – | –
CSC(C)(C)/C=N/O | inactive | inactive | inactive | inactive | inactive | inactive | inactive | inactive | – | –
ClC(Cl)C(Cl)(Cl)Cl | inactive | inactive | inactive | inactive | inactive | inactive | inactive | inactive | – | –
CCCCC/C=C\C/C=C\C/C=C\C/C=C\CCCC(=O)NCC(=O)O | inactive | inactive | – | inactive | inactive | inactive | inactive | inactive | – | 0.136% [at 3.15 µM] (inactive)
OCC(Br)CBr (stereo unspecified) | inactive | inactive | inactive | inactive | inactive | inactive | inactive | inactive | – | –
CC(O)C(=O)[O][Hg][c]1ccccc1 (stereo unspecified) | 12.2 µM (active) | 6.11 µM (active) | 8.63 µM (active) | 4.33 µM (active) | 4.33 µM (active) | 0.969 µM (active) | 1.22 µM (active) | inactive | – | –
O=[N+]([O-])c1ccccc1-c1ccccc1 | inactive | inactive | inactive | inactive | inactive | inactive | inactive | inactive | – | –
CSC(=O)c1c(C(F)F)nc(C(F)(F)F)c(C(=O)SC)c1CC(C)C | inactive | inactive | inactive | inactive | inactive | inactive | inactive | inactive | – | –
CCOP(=O)(Sc1ccccc1)Sc1ccccc1 | inactive | inactive | inactive | inactive | inactive | inactive | inactive | inactive | – | –
Nc1nc(N)nc(Cl)n1 | inactive | inactive | inactive | inactive | inactive | inactive | inactive | inactive | – | –
CCCCCCCCCCCCCCn1cc[n+](C)c1 | inactive | 30.7 µM (active) and 34 µM (active) and inactive | 612 nM (active) and 761 nM (active) and inactive | inactive | inactive | 17.3 µM (active) and 24.1 µM (active) | 19.4 µM (active) and 27 µM (active) | inactive | – | –
CC[C@]1(O)CC[C@H]2[C@@H]3CCC4=CCCC[C@@H]4[C@H]3CC[C@@]21C | inactive | inactive | – | inactive | inactive | inactive | inactive | inactive | inactive | –
CCNc1nc(NC(C)C(C)C)nc(SC)n1 (stereo unspecified) | inactive | inactive | inactive | inactive | inactive | inactive | inactive | inactive | – | –
COP(=S)(NC(C)C)Oc1ccc(C)cc1[N+](=O)[O-] (stereo unspecified) | inactive | inactive | 17.2 µM (active) | inactive | inactive | inactive | inactive | inactive | – | –
O=C(N[C@H]1N=C(c2ccccc2F)c2cccc3c2N(CC3)C1=O)c1cc2ccccc2[nH]1 | inactive | inactive | – | inactive | inactive | inactive | inactive | inactive | inactive | –
Brc1cccc(-c2ccccc2)c1 | inactive | inactive | inactive | inactive | inactive | inactive | inactive | inactive | – | –
